Assay results taken from PubChem BioAssay (NCATS).
Results filed as inconclusive are left out. A call without a number means that no potency is given here. Activity calls are given as the source filed them. The call rests on the fitted dose curve; in most records, active means well fitted cell-killing curve with a large enough effect; inconclusive means small, poorly fitted or top-dose-only effect, or effect the other way; inactive means flat fitted curve, though single readings scatter.

Experiment: S16 Schwann cell viability assay (CellTiter-Glo assay) (AID 624031);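 further: cellular ATP luminescence as a viability measure; nearly all actives have a fitted effect of over 70% in size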
Details: S16 rat Schwann cells viability, 24 h; series mostly up to 57.5 µM
Source text: Charcot-Marie-Tooth-Association [CMTA]
National Center for Advancing Translational Sciences [NCATS]
Charcot-Marie-Tooth (CMT) disease was first characterized by Jean-Martin Charcot and Pierre Marie in France and, independently, by Howard Henry Tooth in England in 1886. CMT is one of the most common inherited neurological diseases, affecting approximately 1 in 2,500 Americans. […] The most prevalent type of CMT is known as CMT1A and caused by a duplication of the PMP22 gene which leads to over-expression of this protein. PMP22 is a glycosylated intrinsic membrane protein accounting for 2-5% of the myelin protein content, and its over-expression results in demyelination and subsequently axonal loss.
A pair of cellular transcription-based assays was developed in the S16 rat Schwann cell lines (Hai, M., et al., 2002) stably transfected with orthogonal reporters - firefly luciferase (Fluc) and beta-lactamase (beta-Lac) - whose expression is driven by an intronic regulatory element of the PMP22 gene (Jones, E.A., et al., 2011) to recapitulate endogenous expression of PMP22. A comprehensive library of approved drugs, the NCGC Pharmaceutical Collection (Huang, R., et al., 2011), was screened in the cross-validating platform of the orthogonal reporter assays to identify drug modulators inhibitory towards PMP22 expression.
A set of counter-screens was devised to address non-specific activity of the library. An ATP-dependent CellTiter-Glo assay (developed by Promega Corp) was utilized to control cell viability. In addition, biochemical Fluc enzyme assay was performed to assess direct inhibition of the Fluc enzymatic activity.
Hai, M., Muja, N., DeVries, G.H., Quarles, R.H. and Patel, P.I. Comparative analysis of Schwann cell lines as model systems for myelin gene transcription studies. J Neurosci Res, 2002. 69(4): pp 497-508
Huang, R., Southall, N., Wang, Y., Yasgar A., Shinn P., Jadhav, A. , Nguyen, D.-T. and Austin, C.P., The NCGC pharmaceutical collection: a comprehensive resource of clinically approved drugs enabling repurposing and chemical genomics. Sci Transl Med, 2011. 3(80): p. 80ps16.
Native S16 cells were seeded in white solid-bottom 1536 well plates at between 500-750 cells/6uL in DMEM medium containing 10% FBS, w/o phenol red. After overnight incubation at 37 degree Celsius/5% C02, 23 nL of compounds or DMSO were delivered to each well using a pin tool, followed by 24h-incubation at 37 degree Celsius/5% C02. Then one volume of CellTiter-Glo assay reagent (Promega) was added to each well for cell viability measured by a ViewLux plate reader (PerkinElmer). The % activity was determined by normalizing to the average readings from wells containing no cells relative to DMSO-treated cells (0% Activity). The concentration-effect curves were then classified based on curve quality (r2), response magnitude and degree of measured activity.

Structure (SMILES)	Potency
CO/N=C(/C(=O)N[C@@H]1C(=O)N2C(C(=O)O)=C(C[n+]3ccc(N)n3CCO)CS[C@H]12)c1csc(N)n1	inactive
CC(CCC(=O)O)C1CCC2C3C(=O)C[C@@H]4CC(=O)CC[C@@]4(C)C3CC(=O)[C@]12C (stereo not given in full)	inactive
Nc1ncn(C2C[C@H](O)[C@@H](CO)O2)c(=O)n1 (stereo not given in full)	inactive
C=CCn1c(=O)n(C2OC(CO)C(O)C2O)c2nc(N)[nH]c(=O)c21 (stereo not given)	inactive
COc1ccc(C(=O)/C(Br)=C/C(=O)O)cc1	inactive
CC(=O)N[C@H]1[C@H](O[C@@H]2c3ccc(c(Cl)c3)Oc3cc4cc(c3O[C@@H]3O[C@H](CO)[C@@H](O)[C@H](O)C3C)Oc3ccc(cc3Cl)C[C@H]3NC(=O)[C@@H](N)c5ccc(O)c(c5)Oc5cc(O)cc(c5)[C@H](NC3=O)C(=O)N[C@H]4C(=O)N[C@H]3C(=O)N[C@@H]2C(=O)N[C@@H](C(=O)O)c2cc(O)cc(O[C@H]4O[C@H](CO)[C@@H](O)C(O)[C@@H]4O)c2-c2cc3ccc2O)O[C@H](CO)[C@@H](O)[C@@H]1O (stereo not given in full)	inactive
Cc1cnc(C(=O)O)cn1	inactive
CC[C@@H]1/C=C(\C)C[C@H](C)C[C@H](OC)[C@H]2O[C@@](O)(C(=O)C(=O)N3CCCC[C@H]3C(=O)O[C@H](/C(C)=C/[C@@H]3CC[C@H](Cl)[C@H](OC)C3)[C@H](C)[C@@H](O)CC1=O)[C@H](C)C[C@@H]2OC	inactive
CCC(=O)OC1C(N(C)C)CC(C)O[C@H]1O[C@H]1[C@H](C)[C@@H](O[C@H]2CC(OC)[C@@H](O)C(C)O2)[C@H](C)C(=O)O[C@@H](CC)[C@](C)(O)[C@@H](O)[C@H](C)C(=O)[C@@H](C)C[C@]1(C)O (stereo not given in full)	inactive
CC(=O)OC1C([N+]2(C)CCCCC2)C[C@H]2C3CC[C@H]4C[C@H](OC(C)=O)C([N+]5(C)CCCCC5)CC4(C)C3CCC12C (stereo not given in full)	inactive
C[C@@H](O)[C@@H]1C(=O)N2C(C(=O)O)=C([C@H]3CCCO3)S[C@H]12	inactive
C#C[C@@]1(O)CC[C@@H]2[C@H]3CCC4=C/C(=N\O)CC[C@H]4[C@@H]3CC[C@]21CC	inactive
C[C@]12CC[C@@H]3c4ccc(O)cc4C[C@@H](CCCCCCCCCS(=O)CCCC(F)(F)C(F)(F)F)C3[C@@H]1CC[C@@H]2O (stereo not given in full)	inactive
CNC1C(O)C(OC2C(N)CC(N)C(OC3OC(CN)=CCC3N)C2O)OCC1(C)O (stereo not given)	inactive
C[C@H](O)[C@@H]1C(=O)N2C(C(=O)O)=C(SCCN=CN)C[C@@H]12	inactive
N#C/C(=C1/SCC(c2ccccc2Cl)S1)n1ccnc1 (stereo not given)	inactive
COC(=O)C1[C@@H](OC)C(OC(=O)COc2ccc(OC)cc2)C[C@@H]2CN3CCc4c([nH]c5cc(OC)ccc45)[C@H]3C[C@H]12 (stereo not given in full)	inactive
CO/N=C(/C(=O)N[C@@H]1C(=O)N2C(C(=O)O)=C(CSc3nnnn3C)CS[C@H]12)c1csc(N)n1	inactive
O=c1[nH]c(=O)n(C2C[C@H](O)[C@@H](CO)O2)cc1C(F)(F)F (stereo not given in full)	inactive
COc1ccc2cc1Oc1cc3c(cc1OC)CC[N+](C)(C)C3Cc1ccc(cc1)Oc1c(OC)c(OC)cc3c1C(C2)[N+](C)(C)CC3 (stereo not given)	inactive

Structure (SMILES)	Potency
CC1=C(c2ccc(NN=C(C#N)C#N)cc2)NNC(=O)C1	inactive
O=C1C(I)=CC(=C(c2cc(I)c(O)c(I)c2)c2ccccc2C(=O)O)C=C1I	inactive
O=C(O)[C@H]1C[C@@H](CP(=O)(O)O)CCN1	inactive
CCN(CC)CCOCCOC(=O)C(CC)(CC)c1ccccc1 (tested in a mixture with another compound)	inactive
CNC1C(O)C(OC2C(NC(=O)C(O)CN)CC(N)C(OC3OC(CN)C(O)C(O)C3O)C2O)OCC1(C)O (stereo not given)	inactive
OCC1O[C@@H](O[C@@H]2C(CO)OC(O)C(O)C2O)C(O)C(O)C1O (stereo not given in full)	inactive
C[N+]12CCCC[C@@H]1CCC(=C(c1cccs1)c1cccs1)C2 (stereo not given in full)	inactive
CC(C)CCCC(C)C1CC(=O)C2=C3CCC4CC(O)CCC4(C)C3CCC21C (stereo not given)	inactive
O=[N+]([O-])O[C@H]1CO[C@H]2[C@@H]1OC[C@H]2O	inactive
C=C1C(n2cnc3c(=O)[nH]c(N)nc32)C[C@H](O)[C@H]1CO (stereo not given in full)	inactive
CCN1CCN(C(=O)NC(C(=O)NC2C(=O)N3C(C(=O)O)=C(CSc4nnnn4C)CSC23)c2ccc(O)cc2)C(=O)C1=O (stereo not given)	inactive
CC1(Cn2ccnn2)[C@H](C(=O)O)N2C(=O)C[C@H]2S1(=O)=O (stereo not given in full)	inactive
C[C@]12CCC(=O)C=C1[C@@H]1C[C@H]1[C@H]1[C@@H]3[C@@H]4C[C@H]4[C@@]4(CCC(=O)O4)[C@@]3(C)CC[C@@H]12	inactive
CC1(C)SC2C(NC(=O)C(C(=O)O)c3ccccc3)C(=O)N2C1C(=O)O (stereo not given)	inactive
CC(=O)OCC(=O)[C@@]1(O)CCC2C3CCC4=CC(=O)C=CC4(C)C3C(O)C[C@]21C (stereo not given in full)	inactive
COc1ccc(S(=O)(=O)N2c3ccc(Cl)cc3[C@](O)(c3ccccc3Cl)[C@@H]2C(=O)N2CCC[C@H]2C(N)=O)cc1OC	inactive
COc1cc2c(cc1O)CCN[C@@]21CS[C@H]2c3c(OC(C)=O)c(C)c4c(c3C(COC1=O)N1C2C2c3c(cc(C)c(OC)c3O)CC([C@@H]1O)N2C)OCO4 (stereo not given in full)	inactive
CC(=O)O[C@]1(C(C)=O)CCC2C3CCC4=CC(=O)CCC4(C)C3(F)C(O)CC21C (stereo not given in full)	inactive
CC[C@@H](C)C(N)C(=O)O (stereo not given in full)	inactive
Cc1c(C)c2c(c(C)c1O)CCC(C)(CCCC(C)CCCC(C)CCCC(C)C)O2 (stereo not given)	inactive
